Records with an inconclusive call do not appear. A number with no mark means an inactive call. Activity calls are given as the source filed them. Unless noted, calls follow the shape of the dose curve; as a rule, active = well fitted curve in the direction sought with a large enough effect in the repeat runs; inconclusive = weak or mixed curves; inactive = no such curve, though single readings can be large; an effect the other way counts as inactive or inconclusive.

Assay [1] deals with Luciferin 4-monooxygenase (Photinus pyralis) (UniProt P08659). The assay can be described thus: qHTS assay to identify small molecule inhibitors of firefly luciferase (AID 1224835). Also: nearly all actives have a fitted effect of over 25% in size. Also: potency is read from the fitted curve at half-maximal effect. In outline: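 Biochemical qHTS: compounds run as interplate titrations against purified firefly enzyme, with D-luciferin and ATP each at its KM concentration. Light output recorded by CCD imaging.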
Chain of Luciferin 4-monooxygenase (Photinus pyralis) (P08659 whole entry, looked up): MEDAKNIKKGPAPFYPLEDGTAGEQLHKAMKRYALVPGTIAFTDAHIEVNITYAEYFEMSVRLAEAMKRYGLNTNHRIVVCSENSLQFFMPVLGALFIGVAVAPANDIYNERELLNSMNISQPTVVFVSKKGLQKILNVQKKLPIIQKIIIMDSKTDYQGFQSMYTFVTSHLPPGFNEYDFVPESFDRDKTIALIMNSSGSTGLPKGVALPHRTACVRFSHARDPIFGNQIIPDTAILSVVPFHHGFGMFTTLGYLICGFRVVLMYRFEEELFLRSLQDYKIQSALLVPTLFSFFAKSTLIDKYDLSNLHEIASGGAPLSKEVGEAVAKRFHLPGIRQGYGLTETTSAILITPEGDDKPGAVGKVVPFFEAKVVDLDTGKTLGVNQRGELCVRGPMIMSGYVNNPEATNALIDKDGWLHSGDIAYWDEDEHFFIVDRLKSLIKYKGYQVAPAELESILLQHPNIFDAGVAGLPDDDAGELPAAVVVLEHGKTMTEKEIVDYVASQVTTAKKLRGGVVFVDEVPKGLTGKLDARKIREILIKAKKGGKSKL

Assay [2] in a line: qHTS assay to identify small molecule agonists of the constitutive androstane receptor (CAR) signaling pathway - cell viability counter screen (AID 1224836). Also: nearly all actives have a fitted effect of over 45% in size. Also: potency is read from the fitted curve at half-maximal effect. In outline:
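HepG2 cells stably carrying hCAR and a CYP2B6-2.2kb reporter were plated 4 h, then given compounds at 15 concentrations plus PK11195 (final 0.75 uM). After 23 h at 37 C, viability was read by CellTiter-Fluor fluorescence.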

A short description of assay [3]: qHTS assay to identify small molecule antagonists of the constitutive androstane receptor (CAR) signaling pathway - cell viability counter screen (AID 1224837). Also: nearly all actives have a fitted effect of over 45% in size. Also: potency is read from the fitted curve at half-maximal effect. In outline:
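Counter screen run in HepG2-CYP2B6-hCAR cells: 4 hr settle, compound titration (15 concentrations) with 50 nM CITCO, 23 hr at 37 C/5% CO2, CellTiter-Fluor fluorescence.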
A general note: qHTS replaces the single test concentration by a dilution series.

For assay [4], the target named is Nuclear receptor subfamily 1 group I member 3 (Homo sapiens) (UniProt Q14994). The assay can be described thus: qHTS assay to identify small molecule antagonists of the constitutive androstane receptor (CAR) signaling pathway (AID 1224838). Also: nearly all actives have a fitted effect of over 40% in size. In outline: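 Cell line: HepG2 double-stable for hCAR and CYP2B6-2.2kb reporter. Agonist: CITCO, 50 nM final. Compounds: 15 concentrations, 24 h, 37 C. Detection: ONE-Glo luminescence.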
Chain of Nuclear receptor subfamily 1 group I member 3 (Homo sapiens) (Q14994 whole entry, looked up): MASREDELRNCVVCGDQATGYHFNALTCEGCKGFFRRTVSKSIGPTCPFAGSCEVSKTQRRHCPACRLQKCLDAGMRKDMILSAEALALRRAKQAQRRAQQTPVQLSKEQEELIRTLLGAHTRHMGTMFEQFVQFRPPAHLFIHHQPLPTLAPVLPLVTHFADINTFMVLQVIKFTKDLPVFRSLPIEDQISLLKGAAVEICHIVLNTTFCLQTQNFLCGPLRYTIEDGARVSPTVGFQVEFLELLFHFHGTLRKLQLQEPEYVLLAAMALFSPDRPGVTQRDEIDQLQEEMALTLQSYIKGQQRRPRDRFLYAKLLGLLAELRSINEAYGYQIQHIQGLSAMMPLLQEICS

For assay [5] the target is unchanged. In words: qHTS assay to identify small molecule agonists of the constitutive androstane receptor (CAR) signaling pathway (AID 1224839). Also: nearly all actives have a fitted effect of over 15% in size. Also: potency is read from the fitted curve at half-maximal effect. The procedure, abridged: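 HepG2 cells stably expressing hCAR and a CYP2B6-2.2kb luciferase reporter were treated with compounds at 15 concentrations plus 0.75 uM PK11195 (final) for 24 h at 37 C; luminescence was read after ONE-Glo addition.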

Assay [6] in a line: qHTS assay to identify small molecule antagonists of the estrogen related receptor signaling pathway with the pleiotropic PPARgamma coactivator (PGC) from Tox21 10K library - cell viability counter screen (AID 1224840; active = well fitted cell-killing curve with a large enough effect in the repeat runs, not every such curve was filed as active; also: nearly all actives have a fitted effect of over 40% in size; also: potency is read from the fitted curve at half-maximal effect). In outline:
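Following seeding of 2,000 PGC/ERR cells/well and 6 hours' incubation, test compounds were delivered in DMSO. The plates then sat 17.5 hours at 37 C before a fluorogenic live-cell protease reagent (CellTiter-Fluor) was read after 30 min.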

Assay [7] is described as follows: qHTS assay to identify small molecule agonists of the estrogen related receptor signaling pathway with the pleiotropic PPARgamma coactivator (PGC) from Tox21 10K library (AID 1224842). Also: nearly all actives have a fitted effect of over 15% in size. Also: potency is read from the fitted curve at half-maximal effect. The procedure, abridged: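 PGC/ERR reporter cell line, 2,000 cells per well, incubated 6 h at 37 C before 23 nL compound in DMSO was added. After 18 h at 37 C, One-Glo luminescence read following 30 min at room temperature.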

Assay [8] is described as follows: qHTS assay to identify small molecule antagonists of the estrogen related receptor signaling pathway with the pleiotropic PPARgamma coactivator (PGC) from Tox21 10K library (AID 1224841; call rule not given here; also: actives are mostly falling curves and most rising ones were filed inactive; nearly all actives have a fitted effect of over 50% in size; also: potency is read from the fitted curve at half-maximal effect). In outline: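 qHTS antagonist format: PGC/ERR cells, 2k/well, compound in DMSO by pin transfer after 6 h attachment, 18 h treatment at 37 C, One-Glo luminescence read at 30 min.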

Assay [9] concerns the target Thyrotropin receptor (Homo sapiens) (UniProt P16473). The assay can be described thus: qHTS assay to identify small molecule agonists of the thyroid stimulating hormone receptor (TSHR) signaling pathway (AID 1224843; calls by dose curve; also: nearly all actives have a fitted effect of over 45% in size; also: potency is read from the fitted curve at half-maximal effect). The procedure, abridged: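 Steps: seed 800 TSHR-HEK293 cells per well; add test compound and hold 30 min at ambient temperature; dispense cAMP-d2 then anti-cAMP cryptate; incubate 1 h at ambient; measure fluorescence intensity.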

Chain of Thyrotropin receptor (Homo sapiens) (P16473 whole entry, looked up): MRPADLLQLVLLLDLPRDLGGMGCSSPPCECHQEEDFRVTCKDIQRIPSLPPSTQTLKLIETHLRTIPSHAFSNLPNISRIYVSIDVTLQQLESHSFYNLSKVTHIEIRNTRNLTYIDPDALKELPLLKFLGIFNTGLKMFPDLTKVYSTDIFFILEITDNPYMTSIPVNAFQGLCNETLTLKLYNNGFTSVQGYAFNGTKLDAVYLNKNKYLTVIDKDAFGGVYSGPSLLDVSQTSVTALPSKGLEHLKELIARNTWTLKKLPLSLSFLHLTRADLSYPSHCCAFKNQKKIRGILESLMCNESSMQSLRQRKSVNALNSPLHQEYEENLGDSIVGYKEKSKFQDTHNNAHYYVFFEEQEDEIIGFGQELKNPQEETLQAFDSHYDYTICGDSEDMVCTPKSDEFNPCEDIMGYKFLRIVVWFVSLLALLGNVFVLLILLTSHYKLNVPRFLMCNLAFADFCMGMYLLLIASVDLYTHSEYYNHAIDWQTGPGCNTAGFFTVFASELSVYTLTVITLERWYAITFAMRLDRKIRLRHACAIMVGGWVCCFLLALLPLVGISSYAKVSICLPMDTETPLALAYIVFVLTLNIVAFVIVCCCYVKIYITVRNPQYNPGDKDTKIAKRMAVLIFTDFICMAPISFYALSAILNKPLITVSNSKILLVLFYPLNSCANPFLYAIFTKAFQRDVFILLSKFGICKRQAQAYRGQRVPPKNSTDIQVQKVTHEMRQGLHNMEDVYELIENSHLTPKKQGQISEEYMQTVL

Consider `CCOc1ccc(N)c([N+](=O)[O-])c1`, for which the Potency result in assay [1], in assay [2], in assay [3], in [4], in [5] and in assay [6] was “inactive” each time. In addition, in assay [7], the Potency entry is “inactive”.

`CCN(CC)c1ccc2c(-c3ccccc3C(=O)O)c3ccc(=[N+](CC)CC)cc-3oc2c1`: the Potency in [1] was 11.2 µM (active); in [2], 7.7 µM (active); in assay [3] it was 7.7 µM (active); in assay [6], 17.2 µM (active); in [8], 43.3 µM (active). Also, the Potency entry in assay [4] was “inactive”.

In the case of `COc1ccc(C)cc1[N+](=O)[O-]`, the Potency result in assay [1], in assay [2], in assay [3], in [4], in assay [5] and in assay [6] was “inactive” in each case. Moreover, the Potency entry in assay [7] and in [9] was “inactive” in each case.

As for `O=C(O)c1nc(Cl)c(Cl)c(Cl)c1Cl`, the Potency entry in [1], in assay [2], in assay [3], in assay [4], in [6] and in assay [7] was “inactive” each time. The Potency in [5] was 17.2 µM (active).

In the case of `Cn1c(=O)cc(Oc2ccc(F)cc2F)c2cnc(NCC(C)(C)O)nc21`, the Potency entry in assay [1], in assay [2], in assay [3], in assay [4], in assay [5] and in [6] was “inactive” each time. Also, in [8], the Potency was 34.4 µM (active).

Consider `COCCCN1CCC(NC(=O)c2cc(Cl)c(N)c3c2OCC3)CC1`, for which the Potency result in [1], in [2], in [3], in [4], in [5] and in [6] was “inactive” each time. The Potency result in [8], in assay [7] and in [9] was “inactive” in each case.

For `O=C(Nc1ccccc1)c1ccccc1O`, the Potency in assay [1] was 15.9 µM (active); in assay [5] it was 27.3 µM (active). Also, the Potency result in assay [2], in assay [3], in [4] and in [7] was “inactive” throughout.

Take `CC(C)=CCC/C(C)=C/CC/C(C)=C/CO`: the Potency entry in assay [1], in assay [2], in assay [3], in assay [4], in assay [6] and in assay [9] was “inactive” each time.

As to `CCOC(=O)C1=C[C@]2(CC)CCCN3CCc4c(n1c1ccccc41)[C@@H]32`, the Potency result in [1], in assay [2], in assay [3], in assay [4] and in [6] was “inactive” throughout. In addition, the Potency in assay [9] was 18.8 µM (active).

Regarding `COc1ccc(C(=O)Nc2nc3ccccc3c(NCc3ccccc3)c2C#N)cc1`, the Potency result in assay [1], in assay [2], in [3], in assay [4], in assay [6] and in [7] was “inactive” throughout. In addition, the Potency result in [9] is “inactive”. In addition, the Potency in assay [5] is 21.7 µM (active).

Take `CCOC(=O)COC(=O)c1cc(Oc2ccc(C(F)(F)F)cc2Cl)ccc1[N+](=O)[O-]`: the Potency entry in assay [1], in assay [2], in assay [3], in [4] and in [6] was “inactive” in each case.

On to `CCOC(=O)c1cccnc1`, for which the Potency entry in assay [1], in [2], in assay [3], in assay [4], in assay [5] and in assay [6] was “inactive” in each case. In addition, the Potency result in assay [9] was “inactive”.

On to `CN(C)c1ccc(C(c2ccccc2)c2ccc(N(C)C)cc2)cc1`, for which the Potency entry in assay [1], in assay [2], in [3], in assay [4], in [5] and in assay [6] was “inactive” each time. Also, the Potency entry in [7] and in assay [9] was “inactive” in each case.

For the compound `CC(=O)c1ccc2c(c1)N(CCCN(C)C)c1ccccc1S2`, the Potency result in [1], in [2], in [3], in assay [4], in assay [5] and in [6] was “inactive” each time. In addition, the Potency entry in [9] was “inactive”.

As to `CN1CCC(N(Cc2cccs2)c2ccccc2)CC1`, the Potency entry in assay [1], in assay [2], in assay [3], in assay [4], in assay [5] and in [6] was “inactive” in each case. Besides, in assay [7], the Potency entry is “inactive”.

For the compound `CC1=CCCC(C)(C)C12CCC(C)O2` (stereo unspecified), the Potency result in assay [1], in [2], in assay [3] and in assay [6] was “inactive” each time.

As for `Nc1cccc([N+](=O)[O-])c1`, the Potency result in assay [1], in [2], in [3], in [4], in [5] and in [6] was “inactive” each time. Besides, in assay [8], the Potency result was “inactive”.

Take `COc1ccc(C(=O)c2ccc(OC)cc2O)c(O)c1`: the Potency in assay [1] was 28.5 µM (active); in assay [5], 9.76 µM (active); in [7] it was 4.89 µM (active). The Potency entry in assay [2], in assay [3], in assay [4], in assay [6], in [8] and in assay [9] was “inactive” throughout.

Consider `CCOC(=O)NCCOc1ccc(Oc2ccccc2)cc1`, for which the Potency in assay [1] is 31.7 µM (active); in assay [5], 48.6 µM (active). Further, the Potency entry in [2], in assay [3], in assay [4], in [6] and in [7] was “inactive” throughout.

Consider `c1ccc(CNCCNCc2ccccc2)cc1`, for which the Potency result in assay [1], in assay [2], in assay [3], in assay [4], in assay [5] and in assay [6] was “inactive” each time. Moreover, the Potency result in [9] is “inactive”.

On to `C[N+]1(C)CCC(OC(=O)C(O)(c2ccccc2)C2CCCC2)C1` (stereo unspecified), for which the Potency result in [1], in [2], in assay [3], in assay [4], in assay [5] and in assay [6] was “inactive” each time. Further, in [9], the Potency entry is “inactive”.

With `CCCCCCCC/C=C\CCCCCCCC(=O)OCC`, the Potency result in assay [1], in [2], in assay [3], in [4], in assay [5] and in [6] was “inactive” in each case. In addition, the Potency result in assay [8], in assay [7] and in assay [9] was “inactive” in each case.

With `COC(C)(C)CCO`, the Potency entry in assay [1], in assay [2], in assay [3], in assay [4], in [5] and in assay [6] was “inactive” in each case. The Potency result in assay [8] and in assay [9] was “inactive” each time.

With `CCCCC/C=C\C/C=C\CCCCCCCC(=O)NC(C)c1ccccc1` (stereo unspecified), the Potency result in assay [1], in [2], in assay [3], in [4], in assay [5] and in assay [6] was “inactive” each time. Besides, the Potency entry in assay [9] is “inactive”.

`CCCCC(CC)CN1C(=O)C2C3C=CC(C3)C2C1=O` (stereo unspecified): the Potency result in assay [1], in assay [2], in assay [3], in assay [4], in [6] and in [8] was “inactive” each time. Besides, the Potency in assay [5] is 30.6 µM (active).

These data come from PubChem BioAssay (Tox21).
